Data on 19 compounds can be found in PubChem BioAssay.

Assay [1] addresses Nuclear receptor coactivator 3 (Homo sapiens) (UniProt Q9Y6Q9). The assay can be described thus: NCOA3 GAL4-fusion reporter inhibition – cell-based, luminescence, quadruplicate, confirmation (AID 588792;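 active = mean inhibition over 43.08%, the solvent-only control mean plus 3 SD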;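 also: 0% = DMSO treated cells and 100% = gossypol at 36 µM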). As to conditions: HEK293 GAL4-SRC3 luciferase reporter, at 3.6 µM, hits give high values. Background: A reporter such as luciferase makes a cellular process visible.
The subject of assay [2] is transactivating tegument protein VP16 (Human herpesvirus 1), Gal4-VP16 luciferase reporter. In words: repression of VP16-driven luciferase reporter – cell-based, luminescence, high throughput, counter-screen for SRC3 inhibitor project (AID 588794; in the data active = inhibition above about 30%). As to conditions: mammalian cells, at 3.6 µM, hits give high values.
The target of assay [3] is Nuclear receptor coactivator 1 (Homo sapiens) (UniProt Q15788). In words: NCOA1 GAL4-fusion reporter inhibition – cell-based, luminescence, quadruplicate, confirmation (AID 588820;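 active = mean inhibition above 46.68%, the untreated control wells mean plus 3 SD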;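 also: 0% = DMSO wells and 100% = gossypol 36 µM treated wells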). To be noted: HEK293 GAL4-SRC1 luciferase reporter, at 3.6 µM, hits give high values.
Nuclear receptor coactivator 1 (Homo sapiens), sequence (Q15788 whole entry, looked up, the tested form may be a part): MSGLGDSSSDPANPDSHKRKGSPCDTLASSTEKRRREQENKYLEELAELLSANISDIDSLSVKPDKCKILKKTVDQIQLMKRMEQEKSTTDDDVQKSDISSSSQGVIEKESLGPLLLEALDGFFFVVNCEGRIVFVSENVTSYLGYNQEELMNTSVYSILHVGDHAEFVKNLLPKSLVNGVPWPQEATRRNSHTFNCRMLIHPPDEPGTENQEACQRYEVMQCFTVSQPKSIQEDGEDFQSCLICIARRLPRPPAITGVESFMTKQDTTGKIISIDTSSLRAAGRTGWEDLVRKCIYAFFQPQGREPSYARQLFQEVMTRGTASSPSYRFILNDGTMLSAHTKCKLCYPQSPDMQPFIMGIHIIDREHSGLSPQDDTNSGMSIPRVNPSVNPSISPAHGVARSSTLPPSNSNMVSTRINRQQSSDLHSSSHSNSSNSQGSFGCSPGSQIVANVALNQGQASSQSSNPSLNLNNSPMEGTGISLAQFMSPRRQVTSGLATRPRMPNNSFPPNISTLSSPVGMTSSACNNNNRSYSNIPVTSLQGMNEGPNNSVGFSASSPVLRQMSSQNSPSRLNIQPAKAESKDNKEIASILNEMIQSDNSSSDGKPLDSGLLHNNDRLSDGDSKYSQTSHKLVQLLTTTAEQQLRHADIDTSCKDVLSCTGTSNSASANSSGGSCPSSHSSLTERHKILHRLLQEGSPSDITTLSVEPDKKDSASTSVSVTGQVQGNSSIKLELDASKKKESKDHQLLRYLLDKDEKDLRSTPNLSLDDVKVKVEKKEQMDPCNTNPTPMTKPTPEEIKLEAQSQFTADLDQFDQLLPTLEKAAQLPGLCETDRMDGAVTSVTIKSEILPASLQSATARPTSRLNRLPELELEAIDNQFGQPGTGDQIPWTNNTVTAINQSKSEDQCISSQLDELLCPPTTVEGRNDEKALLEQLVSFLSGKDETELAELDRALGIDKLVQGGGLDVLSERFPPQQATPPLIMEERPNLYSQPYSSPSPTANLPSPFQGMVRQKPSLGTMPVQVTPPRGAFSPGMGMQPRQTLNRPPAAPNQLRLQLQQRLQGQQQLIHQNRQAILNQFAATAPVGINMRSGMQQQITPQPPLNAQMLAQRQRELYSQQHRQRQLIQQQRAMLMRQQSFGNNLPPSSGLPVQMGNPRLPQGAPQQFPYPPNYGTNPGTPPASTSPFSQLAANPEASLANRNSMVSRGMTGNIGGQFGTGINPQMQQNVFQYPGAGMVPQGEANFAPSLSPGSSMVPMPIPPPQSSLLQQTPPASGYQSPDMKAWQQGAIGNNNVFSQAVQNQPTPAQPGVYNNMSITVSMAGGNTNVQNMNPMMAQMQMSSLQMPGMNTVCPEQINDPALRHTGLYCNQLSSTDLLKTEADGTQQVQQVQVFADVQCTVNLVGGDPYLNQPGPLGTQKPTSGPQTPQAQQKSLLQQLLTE
Assay [4] in a line: repression of VP16-driven luciferase reporter – cell-based, luminescence, high throughput, counter-screen for SRC1 inhibitor project (AID 588824; in the data active = inhibition above about 25%). As to conditions: cell-based VP16 transactivation luciferase luminescence; at 3.6 µM; hits give high values.
The subject of assay [5] is transactivating tegument protein VP16 (Human herpesvirus 1). In words: compounds suppressing VP16-driven luciferase signal – cell-based, luminescence, single concentration, counter-screen for SRC2 inhibitor project (AID 652007; in the data active = inhibition above about 36%). To be noted: cell-based VP16 transactivation luciferase reporter, at 8.9 µM, hits give high values. Background: A counterscreen serves to expose hits that act by an unwanted route or on another target.

The target of assay [6] is Nuclear receptor coactivator 2 (Homo sapiens) (UniProt Q15596). In words: inhibition of GAL4-SRC2 driven luciferase expression – cell-based, luminescence, HEK293, triplicate, confirmation (AID 652008).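 Also: 0% = DMSO-treated cells and 100% = Gossypol at 36 µM.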 As to conditions: HEK293 GAL4-SRC2 luciferase reporter, at 8.9 µM, hits give high values.
Nuclear receptor coactivator 2 (Homo sapiens), sequence (Q15596 whole entry, looked up, the tested form may be a part): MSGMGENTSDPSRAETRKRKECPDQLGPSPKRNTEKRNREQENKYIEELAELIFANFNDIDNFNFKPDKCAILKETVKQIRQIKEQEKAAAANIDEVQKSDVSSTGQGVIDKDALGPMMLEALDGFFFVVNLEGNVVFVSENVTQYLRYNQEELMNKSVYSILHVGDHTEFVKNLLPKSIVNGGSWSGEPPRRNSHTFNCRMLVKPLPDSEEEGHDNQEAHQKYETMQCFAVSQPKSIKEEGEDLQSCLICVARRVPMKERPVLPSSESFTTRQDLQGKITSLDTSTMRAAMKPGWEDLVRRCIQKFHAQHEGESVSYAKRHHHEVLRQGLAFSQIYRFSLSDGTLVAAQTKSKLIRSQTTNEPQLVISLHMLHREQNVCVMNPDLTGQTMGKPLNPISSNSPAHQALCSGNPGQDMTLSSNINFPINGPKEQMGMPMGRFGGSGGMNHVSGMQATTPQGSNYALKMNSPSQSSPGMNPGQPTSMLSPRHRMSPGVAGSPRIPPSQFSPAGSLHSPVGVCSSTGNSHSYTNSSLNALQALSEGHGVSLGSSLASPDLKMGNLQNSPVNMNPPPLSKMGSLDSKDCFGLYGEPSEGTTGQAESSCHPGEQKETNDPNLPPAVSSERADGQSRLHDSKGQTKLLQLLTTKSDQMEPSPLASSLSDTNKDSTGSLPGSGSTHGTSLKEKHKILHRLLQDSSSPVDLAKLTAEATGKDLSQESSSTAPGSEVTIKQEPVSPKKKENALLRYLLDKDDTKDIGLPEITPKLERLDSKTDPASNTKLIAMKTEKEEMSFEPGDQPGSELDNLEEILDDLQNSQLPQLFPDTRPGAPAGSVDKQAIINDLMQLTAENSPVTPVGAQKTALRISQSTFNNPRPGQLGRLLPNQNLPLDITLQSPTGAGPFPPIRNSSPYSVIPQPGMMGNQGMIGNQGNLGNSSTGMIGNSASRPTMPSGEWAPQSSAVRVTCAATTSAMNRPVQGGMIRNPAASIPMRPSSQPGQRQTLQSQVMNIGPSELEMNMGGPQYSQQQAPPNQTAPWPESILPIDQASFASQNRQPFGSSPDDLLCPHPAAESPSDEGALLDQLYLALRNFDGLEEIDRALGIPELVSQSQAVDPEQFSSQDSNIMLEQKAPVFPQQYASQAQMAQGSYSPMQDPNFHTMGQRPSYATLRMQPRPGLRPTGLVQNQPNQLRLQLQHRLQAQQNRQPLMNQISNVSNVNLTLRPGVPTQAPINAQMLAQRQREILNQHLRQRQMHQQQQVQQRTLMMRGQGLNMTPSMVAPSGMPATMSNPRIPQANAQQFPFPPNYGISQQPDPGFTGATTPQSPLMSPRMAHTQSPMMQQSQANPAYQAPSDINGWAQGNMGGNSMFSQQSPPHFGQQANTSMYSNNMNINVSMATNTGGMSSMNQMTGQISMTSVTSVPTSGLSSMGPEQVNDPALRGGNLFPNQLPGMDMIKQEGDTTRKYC

For orientation: inhibition means the relative decrease from the control value, in per cent.

A number with no mark means an inactive call. The source made the active and inactive calls.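 The calls were made as follows, unless noted: active = mean inhibition above 46.5%, the solvent-only control mean plus 3 SD; inactive = the rest.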

Nuclear receptor coactivator 3 (Homo sapiens), sequence (Q9Y6Q9 whole entry, looked up, the tested form may be a part): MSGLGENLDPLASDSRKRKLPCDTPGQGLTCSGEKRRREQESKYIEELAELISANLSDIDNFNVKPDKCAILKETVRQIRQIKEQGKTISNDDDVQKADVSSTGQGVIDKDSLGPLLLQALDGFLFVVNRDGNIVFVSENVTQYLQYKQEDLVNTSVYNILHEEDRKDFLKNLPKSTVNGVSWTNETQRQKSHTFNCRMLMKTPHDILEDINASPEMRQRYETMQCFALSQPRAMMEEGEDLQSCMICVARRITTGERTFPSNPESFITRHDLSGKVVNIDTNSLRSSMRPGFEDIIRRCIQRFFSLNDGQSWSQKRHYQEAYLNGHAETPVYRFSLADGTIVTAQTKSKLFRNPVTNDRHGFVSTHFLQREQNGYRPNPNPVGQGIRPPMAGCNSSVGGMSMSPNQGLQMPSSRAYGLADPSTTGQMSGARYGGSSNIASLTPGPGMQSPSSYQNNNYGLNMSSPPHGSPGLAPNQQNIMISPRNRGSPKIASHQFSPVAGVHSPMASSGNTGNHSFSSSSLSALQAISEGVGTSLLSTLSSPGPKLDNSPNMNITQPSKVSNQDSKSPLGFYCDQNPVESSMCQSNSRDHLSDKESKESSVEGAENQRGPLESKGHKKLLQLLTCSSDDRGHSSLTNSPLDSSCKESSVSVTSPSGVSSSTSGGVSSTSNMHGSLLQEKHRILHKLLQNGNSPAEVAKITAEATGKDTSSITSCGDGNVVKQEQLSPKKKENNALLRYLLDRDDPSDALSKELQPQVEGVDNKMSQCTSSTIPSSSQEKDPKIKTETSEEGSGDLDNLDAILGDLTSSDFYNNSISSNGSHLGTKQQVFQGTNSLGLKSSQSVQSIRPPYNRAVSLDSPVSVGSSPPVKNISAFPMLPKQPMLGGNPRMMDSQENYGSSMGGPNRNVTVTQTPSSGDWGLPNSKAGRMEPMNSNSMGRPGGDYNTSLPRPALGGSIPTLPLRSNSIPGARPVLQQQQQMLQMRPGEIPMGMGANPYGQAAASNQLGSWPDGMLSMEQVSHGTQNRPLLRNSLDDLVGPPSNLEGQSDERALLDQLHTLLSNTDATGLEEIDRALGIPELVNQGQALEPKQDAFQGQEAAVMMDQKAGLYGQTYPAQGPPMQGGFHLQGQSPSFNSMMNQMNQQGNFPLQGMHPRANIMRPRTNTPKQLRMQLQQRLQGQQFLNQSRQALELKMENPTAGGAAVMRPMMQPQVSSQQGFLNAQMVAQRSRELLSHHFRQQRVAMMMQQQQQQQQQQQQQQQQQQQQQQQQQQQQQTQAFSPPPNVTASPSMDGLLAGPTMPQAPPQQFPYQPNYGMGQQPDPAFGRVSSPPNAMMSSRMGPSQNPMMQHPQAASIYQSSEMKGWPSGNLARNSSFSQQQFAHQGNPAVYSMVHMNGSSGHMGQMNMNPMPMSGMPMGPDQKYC

As for `CCc1cc(-c2[nH]ncc2-c2ccc3c(c2)OCO3)c(O)cc1O`, the inhibition is 59.9% (active) in assay [1]; 34.5% (active) in assay [2]; 27.7% in assay [3]; 39.8% (active) in assay [4]; 30.3% in assay [5]; 18.2% in assay [6].
As to `Oc1ccc(Nc2ncnc3scc(-c4ccccc4)c23)cc1`, the inhibition in assay [1] is 38.6%; in assay [2], 35.8% (active); in assay [3], 41%; in assay [4] it was 31.3% (active); in assay [5], -10.2%; in assay [6], 57.6% (active).
For `Cc1c(/C(O)=C2/C(=O)C(=O)N(CCN3CCOCC3)C2c2ccco2)cnn1-c1ccccc1` (centres undefined), the inhibition was 23.3% in assay [1]; 5.75% in assay [2]; -20.6% in assay [3]; -37.5% in assay [4]; -7.38% in assay [5]; 39% in assay [6].
Consider `C=C1C(=O)O[C@H]2C[C@H]1[C@@H](OC(C)=O)C/C(C)=C/CC/C(C)=C\CC[C@]2(C)O`, for which the inhibition in assay [1] is 43.6% (active); in assay [2], 57.6% (active); in assay [3], 37%; in assay [4], 49.1% (active); in assay [5] it was 34.3%; in assay [6], 28.4%.
Consider `CCCCCN1C=CC(=C2C(=O)c3ccccc3C2=O)C=C1`, for which the inhibition in assay [1] is 44.2% (active); in assay [2] it was 31.3% (active); in assay [3], -55.8%; in assay [4], 15.5%; in assay [5] it was 55.1% (active); in assay [6], 77.3% (active).
Take `CC(=C/c1ccccc1)/C=N/n1c(-c2ccncc2)n[nH]c1=S`: the inhibition was 71.2% (active) in assay [1]; 45.2% (active) in assay [2]; 66.1% (active) in assay [3]; 51.6% (active) in assay [4]; 6.14% in assay [5]; 45% in assay [6].
Regarding `CN(C)C=Nc1ncc2c3ccccc3n(CCN(C)C)c2c1C#N`, the inhibition is 48.6% (active) in assay [1]; 29.9% (active) in assay [2]; 48.9% (active) in assay [3]; 33.2% (active) in assay [4]; -1.55% in assay [5]; 9.25% in assay [6].
Regarding `C=Cc1ccc(CC2(C)C(=O)Nc3ccc(-c4cccnc4)cc32)cc1` (centres undefined), the inhibition in assay [1] was 45.2% (active); in assay [2], 38% (active); in assay [3], 53.8% (active); in assay [4], 31.1% (active); in assay [5], 2.06%; in assay [6] it was 35%.
`c1csc(CNc2ncnc3ccc(-c4ccoc4)cc23)c1`: the inhibition in assay [1] was 62.6% (active); in assay [2] it was 41.1% (active); in assay [3], 34.6%; in assay [4] it was 37% (active); in assay [5], 5.65%; in assay [6] it was 37.1%.
On to `Cn1c(/C=C/c2cccc([N+](=O)[O-])c2)c([N+](=O)[O-])c(=O)n(C)c1=O`, for which the inhibition in assay [1] is 37.6%; in assay [2] it was 41.4% (active); in assay [3] it was 32.5%; in assay [4], 40.8% (active); in assay [5] it was 7.43%; in assay [6] it was 25.7%.
Consider `c1csc(C2=Nn3c(nnc3-c3ccncc3)SC2)c1`, for which the inhibition was 72.9% (active) in assay [1]; 58.1% (active) in assay [2]; 67.9% (active) in assay [3]; 50.8% (active) in assay [4]; 29.6% in assay [5]; 62.6% (active) in assay [6].
Consider `CC(C)(C)c1ccc(C(=O)NCCOc2ccccc2F)cc1`, for which the inhibition in assay [1] is 10.1%; in assay [2], -2.97%; in assay [3] it was -61%; in assay [4], -47.6%; in assay [5] it was -20.4%; in assay [6] it was 47.8% (active).
For `O=[N+]([O-])c1ccc2ncnc(Nc3ccc4c(c3)OCCO4)c2c1`, the inhibition in assay [1] is 57.9% (active); in assay [2], 44.4% (active); in assay [3], 59.8% (active); in assay [4], 33.3% (active); in assay [5], 3.91%; in assay [6] it was 28.4%.
Take `CCOc1cc(/C=C2\COc3ccccc3C2=O)cc(Br)c1OCC(=O)N(C)C`: the inhibition is 61.1% (active) in assay [1]; 35.8% (active) in assay [2]; 22.3% in assay [3]; 39.2% (active) in assay [4]; 44.5% (active) in assay [5]; 34% in assay [6].
As to `COc1cccc(N(C(=O)CCl)C(C(=O)NCCc2ccccc2)c2cccs2)c1` (centres undefined), the inhibition in assay [1] was 60.3% (active); in assay [2], 36% (active); in assay [3], 24.3%; in assay [4], 34% (active); in assay [5] it was 27.8%; in assay [6], 63.3% (active).
Turning to `Brc1ccc2ncnc(NCc3cccnc3)c2c1`, the inhibition is 70.6% (active) in assay [1]; 44% (active) in assay [2]; 55.9% (active) in assay [3]; 42.8% (active) in assay [4]; -3.67% in assay [5]; 39.8% in assay [6].
`Cc1c(CC(=O)NCCCC(=O)O)c(=O)oc2cc3c(cc12)CCC(C)(C)O3`: the inhibition in assay [1] was 35.8%; in assay [2], 17.2%; in assay [3], 15.6%; in assay [4] it was 15.5%; in assay [5] it was 58.8% (active); in assay [6], 60.9% (active).
Consider `COc1cncc(-c2cnc3sc(NCCc4ccccn4)nn23)c1`, for which the inhibition in assay [1] was 56.8% (active); in assay [2], 33.6% (active); in assay [3], 48.4% (active); in assay [4] it was 30.6% (active); in assay [5], 3.51%; in assay [6], 50.2% (active).
For `COc1ccc(-c2cn[nH]c2-c2ccc(O)cc2O)cc1`, the inhibition in assay [1] is 67.1% (active); in assay [2], 46.2% (active); in assay [3], 53.9% (active); in assay [4], 37.3% (active); in assay [5] it was -0.83%; in assay [6], 50% (active).
